Assay outcomes from PubChem BioAssay.
VACV mCherry inh – inhibitors of vaccinia virus infection (mCherry reporter signal); Vaccinia virus mCherry reporter infection, fluorescence; Potency, µM (highest dose often 36.5 µM), for the others: at the top dose activity change, negative = inhibition, most hits filed as inhibitors; hit rate 0.63% among 310,000; AID 720579; calls by dose curve; tested in A549 cells; also: potency is read from the fitted curve at half-maximal effect; nearly all actives have a fitted effect of over 35% in size
FMDV inh – foot and mouth disease virus antiviral activity; FMDV antiviral cell-based qHTS; AID 1159524; Potency, µM (series often up to 57.9 µM), for the others: top-dose activity change, negative = inhibition, actives largely listed as inhibitors; hit rate 1.2% among 410,000; calls by dose curve; tested in HEK293T cells; also: read-out not given here; potency is read from the fitted curve at half-maximal effect; nearly all actives have a fitted effect of over 45% in size
MARV entry inh – Marburg virus entry inhibition; hit rate 1.8% among 300,000; Marburg virus pseudotyped entry inhibition, cell reporter; Potency, µM (doses to about 37.8 µM), for inactives: at the highest dose activity change, negative = inhibition, usual class: inhibitors; calls by dose curve; tested in HEK293 cells; also: potency is read from the fitted curve at half-maximal effect
HCMV antiviral – blocks human cytomegalovirus replication. hit rate 4.5% among 410,000. AID 1259415. activity change, negative = inhibition, % at 57.5 µM. HFF cells, HCMV-luciferase reporter, 72 h; active compounds read low; in the data active = activity change below about -60%; inconclusive = no clear call, values can overlap the other calls; inactive = above about -39%
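Human foreskin fibroblasts infected with luciferase-reporter HCMV at MOI 1 PFU/cell, compounds at two doses. Luciferase measured 72 h post infection; normalized to buffer-only basal and Salinomycin (10uM) controls.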
Vaccinia Venus – vaccinia inhibition (Venus reporter); Potency, µM (titrated, usually from 36.5 µM), for inactives: at the highest dose activity change, negative = inhibition, most hits filed as inhibitors; hit rate 0.46% among 330,000; Vaccinia virus Venus reporter expression, fluorescence; calls by dose curve; tested in A549 cells; also: potency is read from the fitted curve at half-maximal effect; nearly all actives have a fitted effect of over 30% in size
LASV entry inh – blocks Lassa virus binding to or entry into cells | Potency, µM (series often up to 37.9 µM), without a hit: at the highest dose activity change, negative = inhibition, usual class: inhibitors | Lassa virus pseudotype entry inhibition, cell reporter | AID 540256 | hit rate 1.2% among 300,000; calls by dose curve; tested in HEK293 cells; also: potency is read from the fitted curve at half-maximal effect; nearly all actives have a fitted effect of over 50% in size
Numbers without * were called inactive; i = inactive; ? = inconclusive; nt = no result given; [ ] = remark or other dose. Only some compounds are listed: those with a hit (about 6.5% of all), similar ones and a draw of the others. % is scaled to controls: 0 for no effect and ±100 for the full control effect.

SMILES	VACV mCherry inh	FMDV inh	MARV entry inh	HCMV antiviral	Vaccinia Venus	LASV entry inh
O=C(Nc1ccc(OC(F)(F)F)cc1)Nc1cccc([N+](=O)[O-])c1	10µM*	-4%	?	-104*	10µM*	?
O=C(Nc1cccc(Cl)c1)Nc1cc(S(=O)(=O)N2CCCCC2)ccc1Cl	-25%	?	4µM*	-99*	?	?
COC1/C=C/C=C(\C)Cc2cc(O)c(Cl)c(c2)N(C)C(=O)CC(OC(=O)C(C)C)C2(C)OC2C(C)C2CC1(O)NC(=O)O2 (stereo unspecified)	-3%	0%	10%	-91*	?	-24%
O=C1[C@H]2[C@H]3[C@H](O)[C@H](O)C/C(=N\OCc4ccccc4)[C@H]3CC[C@H]2C(=O)N1Cc1ccc2c(c1)OCO2	nt	nt	-38%[14.2 µM]	nt	nt	nt
COc1ccc(N2CCN(C(=O)C3CCCN(S(=O)(=O)c4ccc5c(c4)oc(=O)n5C)C3)CC2)cc1 (stereo unspecified)	-14%	?	-14%[46.1 µM]	-11	-8%	8%[46.1 µM]
COc1ccc(-n2cc(CNC3CCN(C)CC3)c(-c3cccc(F)c3)n2)cc1	?	6%	3.2µM*	-39	?	11µM*
COc1ccccc1NC(=O)CSc1nnc(NC(=O)Nc2ccc(C)cc2)s1	-6%[7.34 µM]	-8%	nt	-86*	-15%[7.34 µM]	?
Cc1ccc(/C=N/NC(=O)CSc2nc3ccccc3c(=O)n2-c2ccccc2C)s1	-23%	-8%	?	-69*	-14%	?
COc1ccccc1-c1cc(C(F)(F)F)nc(S(=O)(=O)CCCC(=O)Nc2cc(C)on2)n1	-23%	13µM*	?	-96*	?	-3%
CCC(CC)c1nn2c(=O)cc(COc3ccc(NC(=O)c4cccc(C)c4)cc3)nc2s1	6%	0%	1%[46.1 µM]	16	-2%	-13%[46.1 µM]
CC(C)CC(=O)OCc1cc(=O)n2nc(C3CCCCC3)sc2n1	-3%	39%	nt	10	1%	2%[46.1 µM]
CCC/C(=N/NC(=O)c1nnn(-c2nonc2N)c1CN1CCCCC1)c1ccccc1	74%	-17%	nt	-37	86%	nt
Cc1cccc(N(Cc2cc3ccccc3[nH]c2=O)S(=O)(=O)c2ccccc2)c1	i	?	20%	?	-17%	0%
O=C(NC1C2CCCC1CN(C1CC1)C2)c1ccc(Cl)cc1 (stereo unspecified)	nt	?	nt	-64*	nt	nt
COc1ccccc1N(CC(=O)Nc1cc(C)on1)S(=O)(=O)c1ccc(Cl)cc1	nt	-12%	?	-69*	-21%	?
CC[n+]1c(C=C2C=C(C)OC(C)=C2)sc2ccccc21	-29%	?	?	-98*	79%	5µM*
CC(Cc1ccccc1Sc1ccc(O)cc1)N(C)C (stereo unspecified)	i[1.46 µM]	-10%	?	nt	-20%	2%
CCOC(=O)c1sc(NC(=S)NC(=O)c2ccccc2)c(C(=O)OCC)c1C	-14%	-17%	-19%	-15	-3%	-6%
COCCN1C(=O)c2[nH]nc(-c3ccccc3O)c2C1c1ccc(Cl)c(Cl)c1 (stereo unspecified)	-29%	-11%	-23%[46.1 µM]	-15	-24%	?
CCN=C1S/C(=C\c2cn(CC)c3ccccc23)C(=O)N1CC	-25%	-12%	-13%[46.1 µM]	58	-11%	?
O=C1N(c2ccccc2)C[C@@H]2C[C@@H](c3cc4ccccc4o3)N3CCC[C@@]123	0.89µM*	-29%	?	-99*	?	?
CCN(CC)S(=O)(=O)c1ccc2oc(SCC3CN=C(c4ccc(OC)cc4)S3)nc2c1 (stereo unspecified)	nt	?	-30%	-67*	nt	?
S=C(NCC1(c2ccccc2)CCCC1)Nc1ccccc1	nt	0%	nt	-97*	nt	nt
Cc1nn(CCCC(=O)NCc2cccc(Cl)c2)c(=O)c2c1sc1ccccc12	-9%	-15%	-2%[46.1 µM]	-32	-11%	20%[46.1 µM]
Cn1c(=O)c2c(-c3ccccc3Cl)n(Cc3ccc(Cl)cc3)cc2n(C)c1=O	-8%	-20%	-4%[46.1 µM]	0	-11%	0%[46.1 µM]
SMILES	VACV mCherry inh	FMDV inh	MARV entry inh	HCMV antiviral	Vaccinia Venus	LASV entry inh
O=C(CSc1nc2cc(C(=O)NC3CCCC3)ccc2c(=O)n1CC1CCCO1)c1cccc(Cl)c1 (stereo unspecified)	-3%	-9%	nt	-30	-19%	-6%[46.1 µM]
Cc1ccc(NC(=O)Cn2c3ccc(F)cc3c3nc4n(c(=O)c32)CCS4)cc1F	i	-16%	?	-72*	7%	?
CC(C)c1ccc(/C=N/N2CCCCC2)cc1	-5%	-11%	?	-70*	2%	4%
CN(Cc1cnc2nc(N)nc(N)c2n1)c1ccc(C(=O)NC(CCC(=O)O)C(=O)O)cc1C(F)(F)F (stereo unspecified)	0.32µM*	-29%	-67%	-97*	1.1µM*	?
COc1ccccc1CCc1nc2ccccc2n1C1CCN(C(=O)c2cc(C)nn2C)CC1	-8%	-7%	nt	nt	-1%	nt
OC(COCC1CC=CCC1)Cn1cnc2ccccc21 (stereo unspecified)	nt	?	?	-23	nt	1%
COc1ccc(NC(=O)CSc2nc(-c3cccs3)cc(C(F)(F)F)n2)cc1OC	?	?	nt	-69*	?	?
CCNc1nc(OC)nc(Oc2ccc(=O)[nH]n2)n1	9%	-11%	-16%[46.1 µM]	9	4%	2%[46.1 µM]
O=C1c2ccccc2NC(c2cn[nH]c2-c2ccc(Cl)cc2)N1O (stereo unspecified)	?	14µM*	?	-39	-18%	?
CN(Cc1cccnc1)C(=O)c1cc(COc2ccc3c(c2)CCCC3)on1	-17%	-15%	?	-65*	-29%	?
COc1cccc(NC(=O)N2CCc3nc(Nc4ccc(C(C)C)cc4)ncc3C2)c1	-2%	-14%	nt	-69*	?	nt
Cc1cc(NC(=O)C(C)SCC(=O)N(Cc2ccccc2)c2ccccc2)no1 (stereo unspecified)	-17%	-13%	3.5µM*	?	11%	?
COc1cc(OC)c(NC(=O)C2CCN(S(=O)(=O)c3ccc4c(c3)CC(C)N4C(C)=O)CC2)cc1Cl (stereo unspecified)	nt	?	nt	-19	nt	nt
O=C(CSc1nccn1-c1cccc(Cl)c1)Nc1cccc2ccccc12	i	-14%	nt	-63*	-2%	-19%[46.1 µM]
CCCC[C@]12Cc3cc(OC)c(OC)cc3C(O1)c1c(cc(-c3ccccc3)oc1=O)O2	nt	nt	-25%[14.2 µM]	nt	nt	nt
CCOc1ccc(C(=O)N2CC(=O)Nc3ccc(C)cc3C2c2ccc(F)cc2)cc1OCC (stereo unspecified)	i	-25%	?	-13	-6%	?
[O-][n+]1onc2c1CCc1c-2nn(-c2ccccc2Cl)[n+]1[O-]	1µM*	nt	?	-100*	1.3µM*	?
Nc1ccc(S(=O)(=O)c2ccccc2)nc1	i	3%	nt	-4	-6%	nt
c1cncc(-c2nc(NCCCn3ccnc3)c3ccccc3n2)c1	-8%	-11%	?	-67*	-1%	-3%
CCCCCCCCCC(=O)N/N=C/c1ccc(C)s1	nt	0%	?	70	nt	9.2µM*
